# Screening results deposited in PubChem by several laboratories.
# The list is not random: actives were taken first. Their share in the collection is about 0.5%.
# Tat transport – E. coli Tat export inhibitors, primary screen, MC4100, TorA-mCherry reporter, fluorescence, single point; inhibition, % at 10 µM; actives 0.036% (n = 340,000);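 active means mean replicate inhibition at least 50% and at least half of replicates individually reaching 50%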;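 further: exported cargo escapes ClpAP degradation while cytoplasmic cargo is degraded and loses fluorescence; 0% = median of neutral control wells and 100% = median of NaSCN control wells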
# AddAB inh – growth inhibition of E. coli expressing H. pylori AddAB, primary screen, AddAB inhibitor project, absorbance; actives 0.29% (n = 330,000); inhibition, % at 11.9 µM; in the data active means inhibition above about 12%;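 further: 0% = vehicle wells of infected cells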
# E coli growth-1 – E. coli V3065 growth inhibition, primary screen, counter-screen for AddAB inhibitor project, absorbance, OD600. AID 449728, 2010. 18 h. inhibition, % at 11.9 µM. actives 0.27% (n = 330,000);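 active means inhibition above the campaign's mean inhibition across all tested compounds plus 3 SD, cut at about 9.9% in these data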;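 further: uninfected addAB+ strain grown without phage in ampicillin broth; 0% = DMSO wells and 100% = ciprofloxacin 0.95 µg/ml wells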
# phage Ecoli inh – growth loss of phage-infected E. coli, primary screen, RecBCD inhibitor project, absorbance, with phage, HTS; inhibition, % at 11.9 µM; actives 0.26% (n = 360,000); in the data active means inhibition above about 11%
# E coli growth-2 – E. coli growth inhibition, primary screen, OD600 | OD600 absorbance (no concentration beside the values) | actives 0.21% (n = 330,000) | Escherichia coli growth, 23 h; hits give low values;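 active means OD600 absorbance below the run mean of sample wells minus 3.6 SD, in any replicate, cut at about 0.56 in these data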
# AddAB conf – growth loss of phage-infected E. coli expressing H. pylori AddAB, confirmation, AddAB inhibitor project, absorbance, E. coli V3065, T4 phage, triplicate; shares compounds with AddAB inh; OD; T4 phage with gene 2 nonsense mutations; inhibition, % at 11.9 µM; actives 64% (n = 880);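 active means mean inhibition above a set limit taken from the earlier primary screen, cut at about 13% in these data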;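 further: higher means less bacterial growth since AddAB block lets phage replicate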
# RecBCD counter – growth loss of RecBCD+ E. coli with mutant T4 phage, counter-screen for AddAB inhibitor project, absorbance, V66 E. coli | OD growth | shares compounds with AddAB inh | AID 488955, 2010 | inhibition, % at 11.9 µM | actives 73% (n = 880);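 active means mean inhibition above the mean of solvent-only control wells plus 3 SD, cut at about 4% in these data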;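 further: optical density read after an 18 h incubation at 37 °C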
# Bact viability – bacterial viability inhibition counter-screen, confirmation, counter-screen for AddAB inhibitor project, absorbance; shares compounds with AddAB inh; absorbance (AddAB counterscreen); inhibition, % at 11.9 µM; actives 35% (n = 880); in the data active means inhibition above about 25%
# RecBCD conf – growth loss of phage-infected RecBCD+ E. coli, confirmation, RecBCD inhibitor project, absorbance, E. coli V66, T4 gene 2 phage; shares compounds with phage Ecoli inh; E. coli V66 + T4 2- phage, growth OD; inhibition, % at 11.9 µM; actives 45% (n = 890); AID 651982, 2013;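 active means mean inhibition over triplicates exceeding the hit threshold derived in the original primary screen, cut at about 11% in these data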
# Ecoli viability – E. coli viability inhibition, counter-screen for RecBCD inhibitor project, absorbance, high throughput. shares compounds with phage Ecoli inh. absorbance (OD) growth. inhibition, % at 11.9 µM. actives 29% (n = 890); in the data active means inhibition above about 20%;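 further: E. coli strain V66 grown with compound alone and no phage infection; 0% = bacteria with DMSO vehicle only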
# AddAB phage OD – growth loss of phage-infected AddAB-carrying E. coli, confirmation, counter-screen for RecBCD inhibitor project, absorbance, E. coli V3065, T4 phage | actives 45% (n = 890) | inhibition, % at 11.9 µM | E. coli expressing H. pylori AddAB + T4 phage, OD growth; gene 2 mutant T4, recBCD-deleted host | shares compounds with phage Ecoli inh | AID 651984, 2013;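 active means mean inhibition above the solvent-only control wells' mean plus 3 SD, cut at about 22% in these data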;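 further: higher means less bacterial growth from phage killing when AddAB is blocked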
# Numbers without * were called inactive; i = inactive; . = no result shown; + = active, no number; ! = not confirmed by another sample.
SMILES,Tat transport,AddAB inh,E coli growth-1,phage Ecoli inh,E coli growth-2,AddAB conf,RecBCD counter,Bact viability,RecBCD conf,Ecoli viability,AddAB phage OD
Nc1cc(Cl)c2nonc2c1[N+](=O)[O-],-21,6,7,7,0.44*,.,.,.,.,.,.
Cc1cc(C)cc(N2C(=O)NC(=O)C(=Cc3cccn3-c3ccc(Cl)cc3)C2=O)c1,.,.,.,.,0.72,.,.,.,.,.,.
CN(C)[C@@H]1C(=O)C(C(N)=O)=C(O)[C@@]2(O)C(=O)C3=C(O)c4c(O)cccc4[C@@](C)(O)[C@H]3[C@H](O)[C@@H]12,6,1,-1,3,.,.,.,.,.,.,.
COC(=O)C1=C(c2cc3ccccc3s2)CC2CCC1N2C(=O)N1CCCC1 (centres undefined),.,.,.,.,0.71,.,.,.,.,.,.
Cn1ncnc2c(=O)n(C)c(=O)nc1-2,128*,47*,45*,.,0.048*,73*,76*,79*,.,.,.
COC(=O)C1=C(c2cccc(NC(C)=O)c2)CC2CCC1N2C (centres undefined),.,.,.,.,0.69,.,.,.,.,.,.
COc1cc(C2OCC3C(c4cc(OC)c(OC5OC(CO)C(O)C(O)C5O)c(OC)c4)OCC23)cc(OC)c1OC1OC(CO)C(O)C(O)C1O (centres undefined),.,.,.,.,0.65,.,.,.,.,.,.
COC(=O)C1=C(c2ccc(C(C)=O)cc2)CC2CCC1N2C(=O)NC1CCCCC1 (centres undefined),.,.,.,.,0.71,.,.,.,.,.,.
COC(=O)C1=C(c2cccc(C#N)c2)CC2CCC1N2C(=O)NCC1CC1 (centres undefined),.,.,.,.,0.66,.,.,.,.,.,.
c1ccc2c(c1)[nH]c1cnccc12,8,4,3,4,0.63,.,.,.,.,.,.
COC(=O)C1=C(c2ccc(Cl)c(C(F)(F)F)c2)CC2CCC1N2C(=O)NCC1CC1 (centres undefined),.,.,.,.,0.71,.,.,.,.,.,.
CN(C)C1(c2nnnn2-c2ccc(Cl)cc2)CCCCC1,-2,10,1,3,.,.,.,.,.,.,.
C[C@@H]1CC[C@H]2[C@@H](C)C(=O)O[C@@H]3O[C@@]4(C)CC[C@@H]1[C@]32OO4,6,4,-1,2,0.45*,.,.,.,.,.,.
COC(=O)C1=C(c2ccc(C(C)=O)cc2)CC2CCC1N2C(=O)NCc1ccc2c(c1)OCO2 (centres undefined),.,.,.,.,0.65,.,.,.,.,.,.
COC1C(OC(=O)c2ccc(C)[nH]2)C(O)C(Oc2ccc3c(O)c(NC(=O)c4ccc(O)c(CC=C(C)C)c4)c(=O)oc3c2Cl)OC1(C)C (centres undefined),-24,3,-1,9,0.052*,.,.,.,.,.,.
COC(=O)C1=C(c2cccc(C#N)c2)CC2CCC1N2C(=O)NC1CCCCC1 (centres undefined),.,.,.,.,0.69,.,.,.,.,.,.
O=c1[nH]sc2cc(F)ccc12,-20,.,.,-1,0.49*,.,.,.,.,.,.
COC(=O)C1=C(c2cc3ccccc3o2)CC2CCC1N2C(=O)NCCO (centres undefined),.,.,.,.,0.67,.,.,.,.,.,.
C[CH2][Hg][S]c1ccccc1C(=O)O,-126,+,101*,+,0.06*,+,+,98*,+,105*,+
CN(C)[C@@H]1C(=O)C(C(N)=O)=C(O)[C@@]2(O)C(=O)C3=C(O)c4c(O)ccc(Cl)c4[C@@](C)(O)C3C[C@@H]12 (some centres undefined),150*,.,.,99*,.,.,.,.,101*,104*,105*
Cc1[nH]c2ccc(OC(F)(F)F)cc2c1CCNCc1ccc(Cl)cc1,-9,.,.,2,0.5*,.,.,.,.,.,.
COC(=O)C1=C(c2ccc(-c3ccccc3)c(F)c2)CC2CCC1N2C(=O)NCc1cc(C)oc1C(F)(F)F (centres undefined),.,.,.,.,0.71,.,.,.,.,.,.
O=[N+]([O-])c1oc2ccc3ccccc3c2c1CCO,-8,.,.,100*,.,.,.,.,104*,105*,103*
O=c1c2ccccc2nc(/C=C/c2ccc([N+](=O)[O-])o2)n1-c1ccc(O)cc1,-4,.,.,12*,0.67,.,.,.,6,9,40*
COC(=O)C1=C(c2cccc(OCc3ccccc3)c2)CC2CCC1N2C(=O)NCCN1CCOCC1 (centres undefined),.,.,.,.,0.7,.,.,.,.,.,.
C=C1C(=O)OC2C1C(OC(=O)CC(=O)OC1CC(C)C3C=CC(=O)[C@@]3(C)C3OC(=O)C(=C)C13)CC(C)C1C=CC(=O)[C@]12C (some centres undefined),.,.,.,.,0.71,.,.,.,.,.,.
CCN1/C(=C\C=C\C2=[N+](CC)c3ccccc3C2(C)C)C(C)(C)c2ccccc21,i,35*,30*,.,0.53*,51*,23*,46*,.,.,.
C[C@@H]1O[C@@H](O[C@H]2C[C@@H](O)[C@]3(CO)[C@H]4[C@H](O)C[C@]5(C)[C@@H](C6COC(=O)C6)CC[C@]5(O)[C@@H]4CC[C@]3(O)C2)[C@H](O)[C@H](O)[C@H]1O (some centres undefined),11,98*,96*,3,.,-3,-2,-4,.,.,.
Fc1ccc(CNC2CN3CCC2CC3)cc1 (centres undefined),-12,-1,-1,13*,0.69,.,.,.,-5,-4,1
